TLR4-MyD88 BLA = blocks binding of human TLR4 to MyD88; O00206+Q99836; HeLa CL3-4 TLR4/MyD88 BLA complementation, FRET ratio; inhibition, % at 8.4 µM; actives 0.18% (n = 200,000); in the data active = inhibition above about 25%;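 also: 0% = vehicle and 100% = reference inhibitor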
Myeloid diff 2 = compounds promoting myeloid differentiation. ER-HoxA9 myeloid progenitors, lysozyme-GFP differentiation, flow cytometry. calls only at 10 µM. actives 1% (n = 360,000);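 active = normalized GFP-positive differentiation at or above the plate's own cutoff, the solvent-only control mean plus 3 SD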;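 also: cells exposed to compound for four days before flow analysis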
TLR9-MyD88 block = TLR9-MyD88 interaction inhibition; Q9NR96+Q99836; CHO BLA complementation TLR9-MyD88, CCF4 FRET ratio; inhibition, % at 4.98 µM; actives 0.21% (n = 340,000); AID 504734;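 active = inhibition above the mean over all tested compounds plus 3 SD, cut at about 21% in these data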;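 also: 0% = DMSO only wells and 100% = clavulanate BLA inhibitor control wells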
Target sequence (Q99836 whole entry, looked up): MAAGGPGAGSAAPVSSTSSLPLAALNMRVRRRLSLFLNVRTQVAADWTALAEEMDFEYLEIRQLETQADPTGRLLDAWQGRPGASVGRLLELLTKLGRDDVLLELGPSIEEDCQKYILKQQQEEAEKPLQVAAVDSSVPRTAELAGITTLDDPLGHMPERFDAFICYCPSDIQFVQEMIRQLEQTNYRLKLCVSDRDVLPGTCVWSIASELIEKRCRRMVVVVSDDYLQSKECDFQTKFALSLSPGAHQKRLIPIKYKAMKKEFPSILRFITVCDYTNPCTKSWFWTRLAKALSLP
Target sequence (Q9NR96 whole entry, looked up): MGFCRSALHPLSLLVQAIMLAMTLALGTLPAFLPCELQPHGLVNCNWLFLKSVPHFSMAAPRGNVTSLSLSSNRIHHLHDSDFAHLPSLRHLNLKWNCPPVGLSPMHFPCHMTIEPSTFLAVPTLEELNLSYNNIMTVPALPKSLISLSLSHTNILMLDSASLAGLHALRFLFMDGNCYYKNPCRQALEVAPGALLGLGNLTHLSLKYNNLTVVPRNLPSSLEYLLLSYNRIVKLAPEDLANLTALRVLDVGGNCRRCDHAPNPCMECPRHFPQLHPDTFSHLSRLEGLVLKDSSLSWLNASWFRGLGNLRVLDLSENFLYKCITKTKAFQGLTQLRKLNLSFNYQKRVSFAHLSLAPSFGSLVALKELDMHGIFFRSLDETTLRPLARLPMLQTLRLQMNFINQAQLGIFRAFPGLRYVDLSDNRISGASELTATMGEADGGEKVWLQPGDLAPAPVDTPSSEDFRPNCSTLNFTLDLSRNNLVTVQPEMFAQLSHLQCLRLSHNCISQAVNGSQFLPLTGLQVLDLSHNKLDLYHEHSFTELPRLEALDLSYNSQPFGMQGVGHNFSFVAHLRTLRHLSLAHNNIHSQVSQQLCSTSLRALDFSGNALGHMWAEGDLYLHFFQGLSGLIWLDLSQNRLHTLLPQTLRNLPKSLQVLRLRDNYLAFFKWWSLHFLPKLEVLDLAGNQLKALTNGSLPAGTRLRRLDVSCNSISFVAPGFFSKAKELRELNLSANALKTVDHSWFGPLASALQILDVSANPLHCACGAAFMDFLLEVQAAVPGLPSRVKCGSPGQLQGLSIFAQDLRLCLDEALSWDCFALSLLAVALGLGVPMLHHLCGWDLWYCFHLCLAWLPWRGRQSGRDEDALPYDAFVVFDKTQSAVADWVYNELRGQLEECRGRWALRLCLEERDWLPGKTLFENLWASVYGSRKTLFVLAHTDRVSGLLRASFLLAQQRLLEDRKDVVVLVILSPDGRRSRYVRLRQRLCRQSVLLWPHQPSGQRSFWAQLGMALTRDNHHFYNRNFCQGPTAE
NOD2 RIPK2 PPI = blocks binding of human NOD2 to RIPK2 | inhibition, % at 4.98 µM | AID 624267 | O43353 | CHO BLA complementation NOD2-RIPK2, CCF4 ratio | actives 0.38% (n = 360,000); in the data active = inhibition above about 21%;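 also: 0% = vehicle only and 100% = reference blocker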
* = called active by the depositor; i = inactive; ? = inconclusive; / = no result shown; + = active, no number. Only some compounds are listed: those with a hit (about 1.5% of all), similar ones and a draw of the others.

SMILES	TLR4-MyD88 BLA	Myeloid diff 2	TLR9-MyD88 block	NOD2 RIPK2 PPI
O=C(O)c1ccc(COc2ccccc2C=C2C(=O)c3ccccc3C2=O)cc1	6.4	+	2.9	-2.7
CC(=O)c1cc2cccc(OC3(C)CCN(Cc4ccc(-c5ccccn5)cc4)C3)c2o1 (stereo not given)	/	i	/	-5.8
COc1ccc(N2CCN(Cc3nc4c(c(=O)[nH]c(=O)n4C)n3Cc3cccc(Cl)c3)CC2)cc1	/	+	3.5	-1.2
Cc1ccc(C2=CSC3=NNC4(CCCCC4)NN23)cc1	5.0	+	7.5	-3.3
Cc1cccc(NC(=O)COc2cccc3c2CCN(Cc2ccccc2)C3=O)c1C	2.5	+	4.3	-5.7
CCS(=O)(=O)c1ccc2c(c1)N(S(C)(=O)=O)CC(C(=O)NCc1ccccc1OC)O2 (stereo not given)	9.7	i	10.1	-0.3
O=C(C1CCC(=O)N(C2CCCC2)C1)N1CCC(Oc2cccc(F)c2)CC1 (stereo not given)	/	+	7.0	9.6
COc1ccc2c3c(n(C(=O)OC(C)(C)C)c2c1)C1CC=C(COC(C)=O)CN1CC3 (stereo not given)	/	i	/	-5.8
COC(=O)c1ccn(CC(=O)NC2CCCCC2)n1	/	+	0.8	16.0
C=CCn1nc(C(=O)Nc2ccc(OC)cc2)cc1-c1sc(NC(=O)c2ccccc2)nc1C	/	i	/	-3.4
Cc1ccc(NC(=O)c2ccccc2)cc1	8.7	i	0.7	3.7
O=C(Nc1ccc(N2CCCC2)cc1)c1ccc(Br)o1	7.8	+	1.0	3.0
COC(=O)[C@@]12C[C@@H](CC(=O)N3CCN(C(=O)c4ccco4)CC3)C(=O)N(CCc3ccc(OC)c(OC)c3)C1=CCC(C)(C)C2	/	i	/	-14.8
CC1(C)Cc2ccccc2C2CC(O)C(=O)N21 (stereo not given)	6.4	+	-1.3	-2.7
COc1ccc(CCNS(=O)(=O)c2cn(C)cn2)cc1OC	/	+	2.3	5.3
Cc1[nH]c2ccccc2c1C(=O)NS(=O)(=O)Nc1ccc(F)cc1	-2.1	+	-6.6	-6.7
COc1ccc(Cl)c2sc(N(CCN(C)C)C(=O)CCS(=O)(=O)c3ccc(C)cc3)nc12	/	i	-7.0	-8.5
Cc1ccc(N(C(=O)CNC(=O)c2ccco2)C(C(=O)NC2CCCC2)c2cccnc2)c(C)c1 (stereo not given)	/	+	8.1	-22.2
N#CC(C#N)=c1ccc2c(c1)NC1(CCCCC1)N=2	10.2	+	-6.2	1.1
O=[N+]([O-])c1cc([N+](=O)[O-])c(Oc2ccc(Cl)c3cccnc23)cc1NN1CCCCC1	/	+	4.1	1.1
CCSC1=NC(C)(C)C=C(/C=C/c2ccc(Cl)cc2Cl)N1	-2.7	i	-0.2	0.6
CCOC(=O)c1ccc(NC(=O)c2ncn3c2C(=O)N[C@H](C)C3)cc1	/	+	-10.7	-2.0
C#CCOCCOCCOCCNc1nc(N2CCN(C(=O)CCCCCCCCCCNC(=O)[C@H]([C@@H](C)CC)n3cc(CCCCCN)nn3)CC2)nc(N2CCN(C(=O)CCCCCCCCCCNC(=O)[C@@H]([C@H](C)O)n3cc(C)nn3)CC2)n1	/	?	2.8	37.3*
O=S(=O)(Nc1ccc(C(O)(C(F)(F)F)C(F)(F)F)cc1)c1cccc2ccccc12	/	i	/	5.2
COc1ccc(/C=C/C=C2\NC(=S)NC2=O)cc1	13.8	+	4.4	2.2
SMILES	TLR4-MyD88 BLA	Myeloid diff 2	TLR9-MyD88 block	NOD2 RIPK2 PPI
COc1cc(/C=c2\sc3n(c2=O)CCCN=3)ccc1O	-3.2	i	8.8	-6.1
Cc1ccc([C@@H]2C[C@H]3[C@@H](CN2S(=O)(=O)c2ccc(Cl)cc2)C(=O)C[C@@H](c2ccc(C)cc2)N3S(=O)(=O)c2ccc(Cl)cc2)cc1	/	i	3.8	-11.6
COc1ccc(C2=Nc3ccccc3N(C(=O)c3ccncc3)C2C(=O)NC(C)C)cc1 (stereo not given)	/	i	/	-12.8
Cc1noc(/C=C/c2ccc(-c3ccccc3Cl)o2)c1[N+](=O)[O-]	18.7	+	-1.7	8.5
Cc1oc(-c2ccc(Cl)cc2)nc1CN1CCCC(C(=O)NC2CC2)C1 (stereo not given)	/	i	4.4	2.2
O=C(COC(=O)c1ccccc1NC(=O)c1ccco1)NC1CC1	0.6	i	-6.7	-6.4
CCc1cccc(CC)c1NC(=O)c1cccc(NC(=O)c2ccccc2)c1	3.5	+	-2.4	3.9
CCOC(=O)/C(C#N)=C\c1ccc(CC)s1	0.6	i	-0.7	-8.5
CCOC(=O)N1CCN(C(=O)CCNS(=O)(=O)c2ccccc2)CC1	/	i	-13.9	-17.1
O=C1C=C(NCc2ccccc2)c2ccccc2C1=O	-8.3	+	-1.9	-6.6
Cc1cccc(Nc2nc(N)nc(-c3oc4ccccc4c3C)n2)c1	/	+	0.4	5.7
O=C(NCc1ccccc1)c1ccc(C(=O)NCc2ccccc2)cc1	/	i	-1.7	-1.5
C[C@H](O)[C@@H]1CN2CCc3c([nH]c4ccccc34)[C@@H]2C[C@@H]1N(C)Cc1cc(Cl)cc(Cl)c1	/	i	-3.7	-2.6
COc1ccc(Nc2c(C3CC3)nc3nc(C)cc(C)n23)cc1	/	i	/	-10.9
CC1Cc2ccccc2N1C(=S)Nc1cccc(S(=O)(=O)N(C)C)c1 (stereo not given)	1.8	i	-7.3	-1.7
CCOC(=O)C1(C)CCN1C(=O)c1ccc(SC(F)(F)F)cc1 (stereo not given)	/	i	/	-8.9
Cc1ccc(OCC(=O)c2cc(C)n(-c3cc(C)on3)c2C)c([N+](=O)[O-])n1	/	+	0.6	-3.1
CCn1c(C)cc(C(=O)CSc2nnc(C3CC3)n2C2CC2)c1C	/	i	-4.6	3.6
CC1(C(=O)NS(=O)(=O)c2ccc3c(c2)CCO3)CCN1C(=O)CCC1CCCC1 (stereo not given)	/	i	/	4.3
C/C(=N/NC(N)=S)c1cc2ccc(O)cc2oc1=O	/	+	-59.7	-81.8
C=CCN1C(=O)N/C(=C/c2ccc(N3CCOCC3)o2)C1=O	13.7	/	/	/
N#CC1=C(Nc2ccccc2Cl)SC2(CCCC2)NC1=O	/	i	/	4.9
COc1ccc(OC)c(CN2CCN(C(=O)c3cccc(S(=O)(=O)N(C)c4ccccc4)c3)CC2)c1	/	i	2.1	-8.5
CC(C)(C)n1ncc2c(=O)n(CC(=O)NCc3ccc(F)cc3)cnc21	6.8	+	-0.7	-5.9
COc1ccccc1N1CCN(C(=O)CSc2nc3ccccc3o2)CC1	2.0	i	-6.5	-1.5
Cc1nn(C)c(C)c1S(=O)(=O)N(CC(=O)N1CCc2ccccc21)c1ccc(C(C)C)cc1	1.3	+	4.3	5.6
O=C(CNC(=O)c1ccc2c(c1)OCO2)N/N=C(Br)/C=C/c1ccccc1	-5.3	+	3.3	-6.7
CC(C)(C)C(c1nc2ccccc2[nH]1)n1c(-c2ccsc2)nc2ccccc21 (stereo not given)	/	i	/	0.2
CCc1ccc(-c2cn3nc(C)c(C)nc3n2)cc1	26.9*	i	-1.4	8.4
Cc1ccc(O)c(C=Nc2cc(C)ccc2O)c1	-0.9	+	-7.2	0.9
